Values joined by “and” are separate entries in the source; they are usually repeats but may differ in a detail not shown here. Equal entries are not always repeated. Records with an inconclusive call do not appear. Entries that show only a call come without a potency. More than one record can exist for a structure, and the calls need not agree. Active and inactive are the calls of the source. Unless noted, the call rests on the fitted dose curve; in most records, active means well fitted cell-killing curve with a large enough effect in the repeat runs (not every such curve was filed as active); inconclusive means weak or mixed curves, or effect the other way; inactive means no such curve, though single readings can be large or run the other way.
target: Peroxisome proliferator-activated receptor delta (Homo sapiens) (UniProt Q03181); test: qHTS assay to identify small molecule antagonists of the peroxisome proliferator-activated receptor delta (PPARd) signaling pathway (AID 743215; active means well fitted inhibition curve with a large enough effect in the signal ratio in the repeat runs, not every such curve was filed as active; the % refers to the signal ratio;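 further: cells stimulated with agonist L165041 at 300 nM final during compound exposure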); details: HEK293H PPARd-UAS-bla, beta-lactamase FRET ratio, antagonist, 17 h; series mostly up to 62 µM
How it was run: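 PPARd-bla HEK293H cells (UAS-bla reporter) preincubated 5 h, then given compound plus 300 nM final L165041 agonist for 17 h at 37 C. Beta-lactamase activity read by LiveBLAzer B/G FRET substrate fluorescence after 2 h at room temperature.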

Chain of Peroxisome proliferator-activated receptor delta (Homo sapiens) (Q03181 whole entry, looked up): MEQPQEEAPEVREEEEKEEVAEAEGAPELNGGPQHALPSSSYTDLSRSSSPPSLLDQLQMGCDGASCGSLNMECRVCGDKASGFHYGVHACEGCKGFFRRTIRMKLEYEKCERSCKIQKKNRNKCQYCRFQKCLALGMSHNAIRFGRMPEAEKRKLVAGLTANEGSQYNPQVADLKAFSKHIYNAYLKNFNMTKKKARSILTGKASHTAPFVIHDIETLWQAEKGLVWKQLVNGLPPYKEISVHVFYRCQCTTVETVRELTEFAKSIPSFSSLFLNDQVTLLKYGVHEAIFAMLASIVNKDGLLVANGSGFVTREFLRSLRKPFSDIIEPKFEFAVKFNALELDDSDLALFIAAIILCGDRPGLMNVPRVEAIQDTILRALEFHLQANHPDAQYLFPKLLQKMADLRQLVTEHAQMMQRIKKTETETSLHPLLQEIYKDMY

Row | Structure (SMILES) | Potency | ratio activity, negative = inhibition
1 | CCCOc1nn(C(=O)NS(=O)(=O)c2ccccc2C(=O)OC)c(=O)n1C | inactive | –
2 | CCOC(=O)Nc1cccc(OC(=O)Nc2ccccc2)c1 | inactive | –
3 | CC(C)(C)C(=O)C(Cl)Cl | inactive | –
4 | CCCCCCC(=O)CCCCCC/C=C/C[C@@H](O)[C@H](O)[C@@](N)(CO)C(=O)O | inactive | –
5 | CCOC1Oc2ccc(OS(C)(=O)=O)cc2C1(C)C (configuration not stated) | inactive | –
6 | CCOC(=O)COc1ccc(Cl)cc1Cl | inactive | –
7 | CCc1ccc(C2CCNCC2)cc1 | inactive | –
8 | Cl/C=C/CCl | inactive | –
9 | N#CN=C1SCCN1Cc1ccc(Cl)nc1 | inactive | –
10 | BrCCc1ccccc1 | inactive | –
11 | Brc1c(Br)c(Br)c(Br)c(Br)c1Br | – | -21.8% [at 6.26 µM] (inactive)
12 | O=P(O)(O)CN(CP(=O)(O)O)CP(=O)(O)O | inactive | –
13 | O=C(CCl)NCO | inactive | –
14 | CC[C@@H](CO)NC(=O)[C@@H]1C=C2c3cccc4[nH]cc(c34)C[C@H]2N(C)C1 | inactive | –
15 | CCC(C)(C#N)N=NC(C)(C#N)CC (configuration not stated) | inactive | –
16 | O=c1[nH]oc2c1CCNC2 | inactive | –
17 | CCOC(=O)C(Cl)Cc1cc(-n2nc(C)n(C(F)F)c2=O)c(F)cc1Cl (configuration not stated) | inactive | –
18 | CC(=O)CN(CC(C)=O)N=O | inactive | –
19 | C=C(C)[C@H]1CN[C@H](C(=O)O)[C@H]1CC(=O)O | inactive | –
20 | O=C(O)CBr | inactive | –
21 | CC#Cc1cc(C)nc(Nc2ccccc2)n1 | inactive | –
22 | [P]#[In] | inactive | –
23 | O=C/C=C/c1ccco1 | inactive | –
24 | CCCOC(=O)c1cncn1C(C)c1ccccc1 (configuration not stated) | inactive | –
25 | CCC1(CC)C(=O)C=CNC1=O | inactive | –

target: Bile acid receptor (Homo sapiens) (UniProt Q96RI1); test: qHTS assay to identify small molecule antagonists of the farnesoid-X-receptor (FXR) signaling pathway (AID 743217; active means well fitted inhibition curve with a large enough effect in the signal ratio in the repeat runs, not every such curve was filed as active; the % refers to the signal ratio); details: HEK293T FXR-UAS-bla, beta-lactamase ratio, CDCA-stimulated, 16 h; series mostly up to 62.6 µM
How it was run: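 FXR-UAS-bla HEK 293T cells (beta-lactamase reporter) given compound plus chenodeoxycholic acid (50 uM final), 16 h at 37C. LiveBLAzer B/G FRET substrate added for 2 h at room temperature; fluorescence read.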

Chain of Bile acid receptor (Homo sapiens) (Q96RI1 whole entry, looked up): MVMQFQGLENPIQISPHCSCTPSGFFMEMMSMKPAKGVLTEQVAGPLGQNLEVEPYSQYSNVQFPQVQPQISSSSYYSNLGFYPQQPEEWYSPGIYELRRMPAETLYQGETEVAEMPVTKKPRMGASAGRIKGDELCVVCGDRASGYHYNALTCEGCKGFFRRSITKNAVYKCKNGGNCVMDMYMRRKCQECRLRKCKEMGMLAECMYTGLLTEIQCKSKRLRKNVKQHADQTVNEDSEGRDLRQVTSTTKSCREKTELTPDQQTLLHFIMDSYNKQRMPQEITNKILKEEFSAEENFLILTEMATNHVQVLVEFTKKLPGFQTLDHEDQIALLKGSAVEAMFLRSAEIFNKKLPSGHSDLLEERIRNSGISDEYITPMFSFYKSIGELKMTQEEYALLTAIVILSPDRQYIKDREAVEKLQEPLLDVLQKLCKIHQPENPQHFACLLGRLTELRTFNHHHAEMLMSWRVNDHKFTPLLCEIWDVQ

Row | Structure (SMILES) | outcome
26 | ClC(Cl)(Cl)Cl | inactive
27 | CC(C)C(C)(N)C#N (configuration not stated) | inactive
28 | C=C(Cl)CSC(=S)N(CC)CC | inactive
29 | CCN[C@@H](C)Cc1ccccc1 | inactive

tested on: not listed separately; test: qHTS assay to identify small molecule agonists of the farnesoid-X-receptor (FXR) signaling pathway - cell viability counter screen (AID 743218; active means well fitted cell-killing curve with a large enough effect in the repeat runs; further: nearly all actives have a fitted effect of over 45% in size; further: potency means the concentration at half of the fitted maximal effect); details: FXR-bla HEK293T viability, CellTiter-Glo luminescence, 16 h; series mostly up to 62.6 µM
How it was run: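 FXR-UAS-bla HEK 293T cells exposed to compounds for 16 h at 37C. Cytotoxicity read in the same wells by CellTiter-Glo luminescence after 30 min at room temperature, following the beta-lactamase FRET read.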

Row | Structure (SMILES) | Potency | viability change, negative = cytotoxic
30 | CCOC(=O)Nc1cccc(OC(=O)Nc2ccccc2)c1 | inactive | –
31 | CC(C)(C)C(=O)C(Cl)Cl | inactive | –
32 | CCOC1Oc2ccc(OS(C)(=O)=O)cc2C1(C)C (configuration not stated) | inactive | –
33 | CC(C)c1ccc(O)cc1 | inactive | –
34 | CCOC(=O)COc1ccc(Cl)cc1Cl | inactive | –
35 | CCc1ccc(C2CCNCC2)cc1 | inactive | –
36 | Cl/C=C/CCl | inactive | –
37 | N#CN=C1SCCN1Cc1ccc(Cl)nc1 | inactive | –
38 | BrCCc1ccccc1 | inactive | –
39 | ClC(Cl)(Cl)Cl | inactive | –
40 | Brc1c(Br)c(Br)c(Br)c(Br)c1Br | – | 26.7% [at 5.95 µM] (inactive)
41 | O=P(O)(O)CN(CP(=O)(O)O)CP(=O)(O)O | inactive | –
42 | O=C(CCl)NCO | inactive | –
43 | CN=CNc1ccc(C)cc1C | inactive | –
44 | CC[C@@H](CO)NC(=O)[C@@H]1C=C2c3cccc4[nH]cc(c34)C[C@H]2N(C)C1 | inactive | –
45 | CCC(C)(C#N)N=NC(C)(C#N)CC (configuration not stated) | inactive | –

Row | Structure (SMILES) | Potency | viability change, negative = cytotoxic
46 | C=CCCC#N | inactive | –
47 | O=c1[nH]oc2c1CCNC2 | inactive | –
48 | CC(=O)CN(CC(C)=O)N=O | inactive | –
49 | C=C(C)[C@H]1CN[C@H](C(=O)O)[C@H]1CC(=O)O | inactive | –
50 | O=C(O)CBr | inactive | –
51 | [P]#[In] | inactive | –
52 | O=C/C=C/c1ccco1 | inactive | –
53 | C/C=C/CC#N | inactive | –
54 | N#CN | inactive | –
55 | CC(C)C(C)(N)C#N (configuration not stated) | inactive | –
56 | CCCOC(=O)c1cncn1C(C)c1ccccc1 (configuration not stated) | inactive | –
57 | C=C(Cl)CSC(=S)N(CC)CC | inactive | –
58 | CCN[C@@H](C)Cc1ccccc1 | inactive | –
59 | O=C1C2CC=CCC2C(=O)N1SC(Cl)(Cl)Cl (configuration not stated) | inactive and 21.5 µM (active) | –
60 | CCC1(CC)C(=O)C=CNC1=O | inactive | –

target: Bile acid receptor (Homo sapiens) (UniProt Q96RI1); test: qHTS assay to identify small molecule agonists of the farnesoid-X-receptor (FXR) signaling pathway (AID 743220; active means well fitted activation curve with a large enough effect in the signal ratio in the repeat runs, not every such curve was filed as active; the % refers to the signal ratio); details: HEK293T FXR-UAS-bla, beta-lactamase FRET ratio, 16 h; series mostly up to 62.6 µM
How it was run: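 Beta-lactamase reporter under UAS control in GeneBLAzer FXR HEK 293T cells (5000/well) measured with LiveBLAzer FRET substrate after 2 h at room temperature. Compound exposure lasted 16 h at 37C.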

Row | Structure (SMILES) | outcome
61 | ClC(Cl)(Cl)Cl | inactive
62 | C=CCCC#N | inactive
63 | CCOC(=O)C(Cl)Cc1cc(-n2nc(C)n(C(F)F)c2=O)c(F)cc1Cl (configuration not stated) | inactive
64 | C/C=C/CC#N | inactive
65 | CC(C)C(C)(N)C#N (configuration not stated) | inactive
66 | C=C(Cl)CSC(=S)N(CC)CC | inactive
67 | CCN[C@@H](C)Cc1ccccc1 | inactive

tested on: not listed separately; test: qHTS assay to identify small molecule antagonists of the farnesoid-X-receptor (FXR) signaling pathway - cell viability counter screen (AID 743221); details: FXR-bla HEK293T viability, CellTiter-Glo luminescence, 16 h; series mostly up to 62.6 µM; further: nearly all actives have a fitted effect of over 50% in size; further: potency means the concentration at half of the fitted maximal effect
How it was run: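 HEK 293T FXR-bla cells, 5 h pre-incubation; compound + CDCA 50 uM final, 16 h, 37 C; beta-lactamase FRET read first, then CellTiter-Glo luminescence, 30 min RT.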

Row | Structure (SMILES) | Potency | activity change, negative = cytotoxicity
68 | CCCOc1nn(C(=O)NS(=O)(=O)c2ccccc2C(=O)OC)c(=O)n1C | inactive | –
69 | CCOC(=O)Nc1cccc(OC(=O)Nc2ccccc2)c1 | inactive | –
70 | CC(C)(C)C(=O)C(Cl)Cl | inactive | –
71 | CCCCCCC(=O)CCCCCC/C=C/C[C@@H](O)[C@H](O)[C@@](N)(CO)C(=O)O | inactive | –
72 | CCOC1Oc2ccc(OS(C)(=O)=O)cc2C1(C)C (configuration not stated) | inactive | –
73 | CC(C)c1ccc(O)cc1 | inactive | –
74 | CCOC(=O)COc1ccc(Cl)cc1Cl | inactive | –
75 | CCc1ccc(C2CCNCC2)cc1 | inactive | –
76 | Cl/C=C/CCl | inactive | –
77 | N#CN=C1SCCN1Cc1ccc(Cl)nc1 | inactive | –
78 | BrCCc1ccccc1 | inactive | –
79 | ClC(Cl)(Cl)Cl | inactive | –
80 | Brc1c(Br)c(Br)c(Br)c(Br)c1Br | – | -6% [at 5.95 µM] (inactive)
81 | O=P(O)(O)CN(CP(=O)(O)O)CP(=O)(O)O | inactive | –
82 | O=C(CCl)NCO | inactive | –
83 | CN=CNc1ccc(C)cc1C | inactive | –
84 | CC[C@@H](CO)NC(=O)[C@@H]1C=C2c3cccc4[nH]cc(c34)C[C@H]2N(C)C1 | inactive | –
85 | CCC(C)(C#N)N=NC(C)(C#N)CC (configuration not stated) | inactive | –

Row | Structure (SMILES) | Potency | activity change, negative = cytotoxicity
86 | C=CCCC#N | inactive | –
87 | O=c1[nH]oc2c1CCNC2 | inactive | –
88 | CCOC(=O)C(Cl)Cc1cc(-n2nc(C)n(C(F)F)c2=O)c(F)cc1Cl (configuration not stated) | inactive | –
89 | CC(=O)CN(CC(C)=O)N=O | inactive | –
90 | C=C(C)[C@H]1CN[C@H](C(=O)O)[C@H]1CC(=O)O | inactive | –
91 | O=C(O)CBr | inactive | –
92 | CC#Cc1cc(C)nc(Nc2ccccc2)n1 | inactive | –
93 | [P]#[In] | inactive | –
94 | O=C/C=C/c1ccco1 | inactive | –
95 | C/C=C/CC#N | inactive | –
96 | N#CN | inactive | –
97 | CC(C)C(C)(N)C#N (configuration not stated) | inactive | –
98 | CCCOC(=O)c1cncn1C(C)c1ccccc1 (configuration not stated) | inactive | –
99 | C=C(Cl)CSC(=S)N(CC)CC | inactive | –
100 | CCN[C@@H](C)Cc1ccccc1 | inactive | –
101 | O=C1C2CC=CCC2C(=O)N1SC(Cl)(Cl)Cl (configuration not stated) | inactive and 42.9 µM (active) | –
102 | CCC1(CC)C(=O)C=CNC1=O | inactive | –
